From PubChem BioAssay (NCI) come the findings set out here.

Test systems include NCI-H23 lung; NCI-H226 lung; NCI-H322M lung; HOP-62 NSCLC; NCI-H460 lung; HOP-92 NSCLC; NCI-H522 lung; A549/ATCC NSCLC; 786-0 renal; COLO 205 colon.
Common to all, as to experiment: NCI-60 one-dose screen, 48 h (100 = growth as untreated, 0 = no growth, -100 = all killed)
Common to all, as to conditions: 10 µM unless noted

Compounds without any hit were thinned out: in the full panel of roughly 83,000, 20% have a hit.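 A percent growth of 40 corresponds to 60% growth inhibition; 0 means no net growth; -100 means all cells died. Active threshold: below 10.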 A number with no mark means an inactive call. Calls of active or inactive are those of the source.

Take `O=C1C(Cl)=C(Cl)C(=O)c2c1nc1n2CCCC1`: the growth is 74.3% with NCI-H23 lung; 109% in the assay on NCI-H226 lung; 52.7% in the assay with NCI-H322M lung; 97.1% in the assay with HOP-62 NSCLC; 39.9% with NCI-H460 lung; 102% in the assay on HOP-92 NSCLC. The growth in the assay with NCI-H522 lung was 85.2%; with A549/ATCC NSCLC it was 98.4%; with 786-0 renal it was 94.7%; with COLO 205 colon it was 5.79% (active).
Take `COc1ccc(-c2nn(-c3ccccc3)cc2/C=C/C(=O)OCc2cn(-c3ccc(F)c(Cl)c3)nn2)cc1`: the growth with NCI-H23 lung is 72.6%; in the assay with NCI-H226 lung, 80.5%; in the assay with NCI-H322M lung, 92.1%; in the assay on HOP-62 NSCLC, 78.5%; with NCI-H460 lung, 96.7%; with HOP-92 NSCLC, 101%. The growth with NCI-H522 lung was 65.2%; with A549/ATCC NSCLC, 92.1%; in the assay on 786-0 renal, 101%; with COLO 205 colon it was 104%.
Consider `COc1ccc(Cl)cc1Nc1nc(C(F)(F)F)ccc1C(=O)N/N=C/c1cccnc1`, for which the growth in the assay on NCI-H23 lung is 41.5%; with NCI-H226 lung, 51.9%; with NCI-H322M lung it was 59%; with HOP-62 NSCLC it was 54%; with NCI-H460 lung, 33.6%; with HOP-92 NSCLC, 56.8%. Also, the growth in the assay on NCI-H522 lung was 29.3%; in the assay on A549/ATCC NSCLC it was 58.7%; with 786-0 renal it was 18.7%; in the assay on COLO 205 colon, 44.5%.
With `Cn1c2c(Cl)c(Cl)ccc2c2ccn3c(=O)c4ccccc4nc3c21`, the growth was 89% in the assay with NCI-H23 lung; 90.8% with NCI-H226 lung; 90.9% in the assay with NCI-H322M lung; 68% in the assay on HOP-62 NSCLC; 104% with NCI-H460 lung; 92.7% with HOP-92 NSCLC. Further, the growth in the assay with NCI-H522 lung is 84.8%; with A549/ATCC NSCLC it was 108%; in the assay with 786-0 renal, 99.2%; in the assay with COLO 205 colon, 100%.
On to `COc1ccc(-c2cc(/C=C3\C(=O)Nc4ccc(Cl)cc43)[nH]n2)cc1`, for which the growth in the assay on NCI-H23 lung is 63.1%; with NCI-H226 lung, 75.7%; in the assay on NCI-H322M lung, 77.3%; with HOP-62 NSCLC, 55.5%; in the assay with NCI-H460 lung it was 37%; in the assay on HOP-92 NSCLC, 80.7%. In addition, the growth was 9.37% (active) in the assay with NCI-H522 lung, 35.7% with A549/ATCC NSCLC, 82.3% in the assay with 786-0 renal and 37% in the assay with COLO 205 colon.
Regarding `O=C1C[C@H](N2C(=O)c3ccccc3S2(=O)=O)C2CO[C@@H]1O2`, the growth in the assay on NCI-H23 lung was 89.3%; with NCI-H226 lung it was 96.1%; in the assay with NCI-H322M lung, 103%; in the assay on HOP-62 NSCLC, 92.6%; with NCI-H460 lung, 103%; with HOP-92 NSCLC it was 98.4%. Besides, the growth was -45.6% (active) in the assay with NCI-H522 lung, 89.1% in the assay on A549/ATCC NSCLC, 96.9% in the assay with 786-0 renal and 64.1% with COLO 205 colon.
In the case of `COc1cccc(NC(=O)c2sc3nc4c(cc3c2N)CN(Cc2ccccc2)CC4)c1`, the growth with NCI-H23 lung is 81.2%; with NCI-H226 lung, 57.2%; in the assay with NCI-H322M lung, 74%; in the assay with HOP-62 NSCLC, 31.4%; in the assay on NCI-H460 lung it was 45.6%; in the assay on HOP-92 NSCLC, 42.1%. For the same compound, the growth was 68% with NCI-H522 lung, 62.1% in the assay with A549/ATCC NSCLC, 37.2% in the assay on 786-0 renal and 78.6% with COLO 205 colon.
With `OCC1C2C=CC(C2)C1CO` (stereo not given), the growth in the assay on NCI-H23 lung is 108%; in the assay on NCI-H226 lung it was 109%; with NCI-H322M lung it was 114%; in the assay on HOP-62 NSCLC, 90.9%; with NCI-H460 lung it was 121%; in the assay with HOP-92 NSCLC, 60.5%. In addition, the growth is 97% with NCI-H522 lung, 89% in the assay on A549/ATCC NSCLC, 101% with 786-0 renal and 191% in the assay with COLO 205 colon.
For the compound `O=C1C=CC(=O)N1c1ccc(Cc2ccc(N3C(=O)C=CC3=O)cc2)cc1`, the growth in the assay with NCI-H23 lung is 86%; in the assay on NCI-H226 lung, 84.8%; in the assay on NCI-H322M lung, 100%; in the assay with HOP-62 NSCLC, 90.5%; with NCI-H460 lung, 94.8%; with HOP-92 NSCLC, 90%. In addition, the growth in the assay with NCI-H522 lung is 94.5%; in the assay on A549/ATCC NSCLC, 111%; in the assay on 786-0 renal, 97.1%; with COLO 205 colon, 115%.
`Cc1cc2cc3cc(C)c(N(C)C)cc3[n+](C)c2cc1N(C)C`: the growth with NCI-H23 lung was 28.3%; with NCI-H226 lung, 51.6%; in the assay on NCI-H322M lung it was 25.4%; in the assay with HOP-62 NSCLC it was 30%; in the assay with NCI-H460 lung it was 10.9%; in the assay on HOP-92 NSCLC, -34.6% (active). Also, the growth with NCI-H522 lung is -5.03% (active); in the assay with A549/ATCC NSCLC, 25.8%; with 786-0 renal, 26.7%; in the assay with COLO 205 colon it was -19.2% (active).
With `COc1cc(/C=N\NC(=O)CN2CCN(c3cc4c(cc3F)c(=O)c(C(=O)N/N=C/c3ccc(O)c(OC)c3)cn4C3CC3)CC2)ccc1O`, the growth was 53.7% in the assay with NCI-H23 lung; 70.5% in the assay with NCI-H226 lung; 31.7% in the assay with NCI-H322M lung; 73.1% in the assay with HOP-62 NSCLC; 67% in the assay with NCI-H460 lung; 70.9% in the assay with HOP-92 NSCLC. The growth in the assay with NCI-H522 lung was 18.9%; in the assay on A549/ATCC NSCLC it was 66.9%; in the assay with 786-0 renal, 92.4%; in the assay with COLO 205 colon it was -9.77% (active).
Take `N=S(=O)(NC(=O)c1ccc(Cl)cc1Cl)c1ccc(Br)s1` (stereo not given): the growth with NCI-H23 lung was 102%; in the assay with NCI-H226 lung, 94.5%; in the assay on NCI-H322M lung, 118%; in the assay with HOP-62 NSCLC, 91%; in the assay on NCI-H460 lung, 85.8%; with HOP-92 NSCLC, 86.9%. Moreover, the growth was 103% with NCI-H522 lung, 80.7% with A549/ATCC NSCLC, 89.9% in the assay on 786-0 renal and 107% with COLO 205 colon.
As to `N#Cc1c(N)nc(N)nc1Nc1ccc(Br)cc1`, the growth with NCI-H23 lung was 102%; with NCI-H226 lung, 83.9%; in the assay on NCI-H322M lung, 89.9%; in the assay on HOP-62 NSCLC it was 119%; in the assay on NCI-H460 lung it was 96.7%; in the assay on HOP-92 NSCLC, 92.3%. Also, the growth in the assay on NCI-H522 lung was 70.9%; with A549/ATCC NSCLC it was 78.2%; in the assay on 786-0 renal, 123%; with COLO 205 colon, 135%.
